This note sets out measurements from paper PMC7862700, “An all-to-all approach to the identification of sequence-specific readers for epigenetic DNA modifications on cytosine”.

Holding throughout (test): DAPPL (digital affinity profiling via proximity ligation, sequencing); 10 mM Tris-HCl pH 7.5, 50 mM NaCl, 1 mM DTT, 4% glycerol, room temperature, 30 min; GST-TFs on glutathione beads, 16-mer random dsDNA library, 0.1% formaldehyde crosslink after washing; high values mean tight binding
What all share (conditions): protein: recombinant; tags: N-terminal GST; dsDNA, one strand shown

In one test the target is T1, FLI1 (Homo sapiens, UniProt Q01543 1-452).
T1 sequence: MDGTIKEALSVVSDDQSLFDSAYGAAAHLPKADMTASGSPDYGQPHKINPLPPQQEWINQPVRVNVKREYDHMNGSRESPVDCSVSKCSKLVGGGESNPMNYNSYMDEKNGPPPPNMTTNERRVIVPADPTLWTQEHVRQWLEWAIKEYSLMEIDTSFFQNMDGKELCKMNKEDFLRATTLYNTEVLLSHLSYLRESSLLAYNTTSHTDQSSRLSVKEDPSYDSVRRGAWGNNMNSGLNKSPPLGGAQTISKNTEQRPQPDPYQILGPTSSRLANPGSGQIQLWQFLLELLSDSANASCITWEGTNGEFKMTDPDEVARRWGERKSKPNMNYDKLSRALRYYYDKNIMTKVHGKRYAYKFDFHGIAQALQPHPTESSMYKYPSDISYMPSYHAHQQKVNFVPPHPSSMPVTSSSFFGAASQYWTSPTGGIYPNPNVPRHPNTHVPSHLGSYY
Summed up:
(§1)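 Each value of binding signal is a hexamer's read frequency for a factor divided by the same hexamer's frequency in the tag-only sample. Barcoded, bead-captured GST fusions of human transcription factors made in yeast were pooled with that sample and incubated with 200 nmole of a random double-stranded 16-mer DNA library in Tris/NaCl/DTT/glycerol buffer at room temperature for 30 min. Washing, 0.1% formaldehyde crosslinking, proximity ligation, PCR and Illumina NextSeq500 sequencing followed.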

The target of the next test is T2, ELK1 (Homo sapiens, UniProt P19419 1-428).
T2 sequence: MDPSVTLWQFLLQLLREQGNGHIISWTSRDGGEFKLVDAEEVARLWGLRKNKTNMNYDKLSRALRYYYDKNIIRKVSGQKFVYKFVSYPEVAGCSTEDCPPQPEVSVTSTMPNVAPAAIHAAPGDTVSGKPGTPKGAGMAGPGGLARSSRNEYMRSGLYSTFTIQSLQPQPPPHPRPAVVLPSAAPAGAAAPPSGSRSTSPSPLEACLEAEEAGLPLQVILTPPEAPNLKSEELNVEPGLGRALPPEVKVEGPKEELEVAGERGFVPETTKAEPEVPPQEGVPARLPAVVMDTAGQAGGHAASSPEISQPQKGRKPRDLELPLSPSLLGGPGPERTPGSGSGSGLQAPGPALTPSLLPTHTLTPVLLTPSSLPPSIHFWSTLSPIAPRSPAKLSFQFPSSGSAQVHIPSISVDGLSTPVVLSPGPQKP
The method, boiled down:
as §1

A further test deals with T3, GABPA (Homo sapiens, UniProt Q06546 1-454).
T3 sequence: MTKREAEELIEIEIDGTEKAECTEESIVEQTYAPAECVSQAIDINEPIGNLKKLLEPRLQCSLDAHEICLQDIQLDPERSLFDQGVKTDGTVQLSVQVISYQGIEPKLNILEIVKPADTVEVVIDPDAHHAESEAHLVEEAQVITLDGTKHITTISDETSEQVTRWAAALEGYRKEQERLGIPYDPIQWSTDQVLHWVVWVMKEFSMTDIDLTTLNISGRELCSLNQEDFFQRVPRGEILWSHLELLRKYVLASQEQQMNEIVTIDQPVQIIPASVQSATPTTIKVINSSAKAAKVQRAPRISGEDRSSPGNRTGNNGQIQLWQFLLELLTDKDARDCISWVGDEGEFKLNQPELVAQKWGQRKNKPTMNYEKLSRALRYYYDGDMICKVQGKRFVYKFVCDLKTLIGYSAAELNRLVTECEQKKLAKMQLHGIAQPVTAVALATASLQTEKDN
Summed up: as §1

Another test deals with T4, ERG (Homo sapiens, UniProt P11308 1-479).
T4 sequence: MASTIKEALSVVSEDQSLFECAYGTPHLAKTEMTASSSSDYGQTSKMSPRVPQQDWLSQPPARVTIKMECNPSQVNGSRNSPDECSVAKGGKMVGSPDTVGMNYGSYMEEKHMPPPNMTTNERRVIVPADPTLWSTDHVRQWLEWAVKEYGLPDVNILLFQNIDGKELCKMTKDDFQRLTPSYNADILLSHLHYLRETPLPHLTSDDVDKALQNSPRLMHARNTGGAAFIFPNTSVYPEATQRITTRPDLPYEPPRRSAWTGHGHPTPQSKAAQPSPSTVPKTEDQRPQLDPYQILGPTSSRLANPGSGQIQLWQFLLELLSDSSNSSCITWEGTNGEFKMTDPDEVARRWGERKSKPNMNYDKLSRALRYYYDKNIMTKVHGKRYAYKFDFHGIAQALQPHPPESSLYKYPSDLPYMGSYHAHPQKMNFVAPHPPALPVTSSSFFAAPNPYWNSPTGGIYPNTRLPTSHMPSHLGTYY
The method, boiled down:
as §1

For another test, the target named is ELF1 (Homo sapiens, UniProt P32519 1-619). The method, boiled down:
as §1

A further test deals with T5, EHF (Homo sapiens, UniProt Q9NZC4 1-300).
T5 sequence: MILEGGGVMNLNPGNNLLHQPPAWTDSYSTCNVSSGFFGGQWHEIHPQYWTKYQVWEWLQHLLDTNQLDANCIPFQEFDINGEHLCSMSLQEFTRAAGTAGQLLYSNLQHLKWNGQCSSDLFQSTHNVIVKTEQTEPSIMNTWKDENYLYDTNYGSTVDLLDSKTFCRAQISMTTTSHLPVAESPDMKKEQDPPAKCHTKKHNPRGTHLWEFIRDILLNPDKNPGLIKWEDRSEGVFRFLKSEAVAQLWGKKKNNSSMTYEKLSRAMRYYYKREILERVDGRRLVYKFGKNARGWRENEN
Summed up: as §1

The target in another test is SPI1 (Homo sapiens, UniProt P17947 1-270). Summed up:
as §1

The target of a further test is SPIB (Homo sapiens, UniProt Q01892 1-262). Summed up: as §1
The target of a further test is T6, ELK3 (Homo sapiens, UniProt P41970 1-407).
T6 sequence: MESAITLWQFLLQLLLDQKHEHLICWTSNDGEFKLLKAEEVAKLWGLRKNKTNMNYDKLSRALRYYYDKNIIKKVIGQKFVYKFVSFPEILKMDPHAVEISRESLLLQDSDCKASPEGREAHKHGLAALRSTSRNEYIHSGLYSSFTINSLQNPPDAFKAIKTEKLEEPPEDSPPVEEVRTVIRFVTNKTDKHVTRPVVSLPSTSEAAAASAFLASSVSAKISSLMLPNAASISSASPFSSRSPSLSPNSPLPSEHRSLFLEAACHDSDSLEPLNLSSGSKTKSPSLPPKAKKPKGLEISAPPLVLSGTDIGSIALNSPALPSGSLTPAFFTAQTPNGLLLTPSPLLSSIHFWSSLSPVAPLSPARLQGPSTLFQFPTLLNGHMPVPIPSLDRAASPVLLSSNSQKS
The method, boiled down: as §1

The target in another test is T7, FEV (Homo sapiens, UniProt Q99581 1-238).
T7 sequence: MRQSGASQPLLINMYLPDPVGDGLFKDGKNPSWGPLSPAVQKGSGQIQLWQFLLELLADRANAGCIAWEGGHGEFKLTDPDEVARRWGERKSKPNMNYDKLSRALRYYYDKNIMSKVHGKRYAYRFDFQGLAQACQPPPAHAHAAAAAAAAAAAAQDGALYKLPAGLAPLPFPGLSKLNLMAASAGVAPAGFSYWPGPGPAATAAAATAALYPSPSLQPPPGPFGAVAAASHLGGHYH
Summed up: as §1

Another test deals with ETV5 (Homo sapiens, UniProt P41161 1-510). Summed up:
as §1

In a further test the target is T8, SPIC (Homo sapiens, UniProt Q8N5J4 1-248).
T8 sequence: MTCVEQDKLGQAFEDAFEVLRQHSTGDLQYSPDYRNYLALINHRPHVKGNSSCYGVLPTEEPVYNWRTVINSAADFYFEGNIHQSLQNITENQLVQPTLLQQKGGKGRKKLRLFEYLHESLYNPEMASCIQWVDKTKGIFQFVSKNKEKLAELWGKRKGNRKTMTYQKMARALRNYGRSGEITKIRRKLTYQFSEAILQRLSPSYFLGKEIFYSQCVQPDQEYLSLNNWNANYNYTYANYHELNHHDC
The method, boiled down:
as §1

In the next test the target is ELF4 (Homo sapiens, UniProt Q99607 1-663). Summed up:
as §1

The target of the next test is T9, ELK4 (Homo sapiens, UniProt P28324-2 1-405).
T9 sequence: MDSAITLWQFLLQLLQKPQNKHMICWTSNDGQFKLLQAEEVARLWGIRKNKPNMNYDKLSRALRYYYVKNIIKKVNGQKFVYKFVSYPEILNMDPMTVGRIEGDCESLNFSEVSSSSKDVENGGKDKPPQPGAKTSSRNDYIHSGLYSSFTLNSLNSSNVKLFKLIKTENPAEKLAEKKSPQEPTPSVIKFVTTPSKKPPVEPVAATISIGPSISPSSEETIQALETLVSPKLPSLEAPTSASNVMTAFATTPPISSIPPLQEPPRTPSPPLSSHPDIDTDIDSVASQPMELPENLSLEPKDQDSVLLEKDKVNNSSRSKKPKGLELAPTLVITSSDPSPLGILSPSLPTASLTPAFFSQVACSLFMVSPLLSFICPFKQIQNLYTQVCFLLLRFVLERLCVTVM
Summed up:
as §1

A further test has as its target T10, ETV2 (Homo sapiens, UniProt O00321 1-342).
T10 sequence: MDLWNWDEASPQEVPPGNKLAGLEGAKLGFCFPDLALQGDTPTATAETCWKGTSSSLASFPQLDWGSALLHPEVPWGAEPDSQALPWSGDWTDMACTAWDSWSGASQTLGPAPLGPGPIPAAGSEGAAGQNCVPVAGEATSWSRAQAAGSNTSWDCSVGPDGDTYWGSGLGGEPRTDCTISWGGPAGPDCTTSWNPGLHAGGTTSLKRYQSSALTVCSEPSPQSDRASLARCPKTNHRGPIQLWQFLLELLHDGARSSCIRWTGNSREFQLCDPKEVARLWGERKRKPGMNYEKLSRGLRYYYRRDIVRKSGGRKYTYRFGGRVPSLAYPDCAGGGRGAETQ
The method, boiled down: as §1

The next test has as its target T11, ELF3 (Homo sapiens, UniProt P78545 1-371).
T11 sequence: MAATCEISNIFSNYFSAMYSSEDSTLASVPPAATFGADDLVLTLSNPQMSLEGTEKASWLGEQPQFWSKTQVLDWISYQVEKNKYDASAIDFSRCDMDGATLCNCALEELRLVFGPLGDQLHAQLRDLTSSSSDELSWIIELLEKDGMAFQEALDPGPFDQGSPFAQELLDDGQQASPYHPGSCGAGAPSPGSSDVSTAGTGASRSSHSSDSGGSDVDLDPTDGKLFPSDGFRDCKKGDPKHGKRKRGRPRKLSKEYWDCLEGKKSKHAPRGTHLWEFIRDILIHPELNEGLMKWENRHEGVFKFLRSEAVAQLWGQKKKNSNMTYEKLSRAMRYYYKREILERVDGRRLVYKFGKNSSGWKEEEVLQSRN
Summed up:
as §1

The target of the next test is ETV1 (Homo sapiens, UniProt P50549 1-477). The method, boiled down: as §1
Chain of ETV1 (P50549 whole entry): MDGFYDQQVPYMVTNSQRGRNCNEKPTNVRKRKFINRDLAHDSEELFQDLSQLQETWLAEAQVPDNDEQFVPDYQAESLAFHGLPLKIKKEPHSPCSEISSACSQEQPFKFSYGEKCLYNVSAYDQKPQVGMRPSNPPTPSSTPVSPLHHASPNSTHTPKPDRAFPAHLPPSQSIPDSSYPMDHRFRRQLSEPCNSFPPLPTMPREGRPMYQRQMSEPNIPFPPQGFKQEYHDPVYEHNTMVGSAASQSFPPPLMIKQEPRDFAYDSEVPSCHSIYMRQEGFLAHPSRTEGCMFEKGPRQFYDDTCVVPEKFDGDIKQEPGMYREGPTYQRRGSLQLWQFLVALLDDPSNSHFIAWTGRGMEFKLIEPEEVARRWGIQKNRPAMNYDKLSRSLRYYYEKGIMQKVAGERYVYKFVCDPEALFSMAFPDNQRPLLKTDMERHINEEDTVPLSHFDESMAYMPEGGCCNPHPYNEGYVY

Chain of ETV5 (P41161 whole entry): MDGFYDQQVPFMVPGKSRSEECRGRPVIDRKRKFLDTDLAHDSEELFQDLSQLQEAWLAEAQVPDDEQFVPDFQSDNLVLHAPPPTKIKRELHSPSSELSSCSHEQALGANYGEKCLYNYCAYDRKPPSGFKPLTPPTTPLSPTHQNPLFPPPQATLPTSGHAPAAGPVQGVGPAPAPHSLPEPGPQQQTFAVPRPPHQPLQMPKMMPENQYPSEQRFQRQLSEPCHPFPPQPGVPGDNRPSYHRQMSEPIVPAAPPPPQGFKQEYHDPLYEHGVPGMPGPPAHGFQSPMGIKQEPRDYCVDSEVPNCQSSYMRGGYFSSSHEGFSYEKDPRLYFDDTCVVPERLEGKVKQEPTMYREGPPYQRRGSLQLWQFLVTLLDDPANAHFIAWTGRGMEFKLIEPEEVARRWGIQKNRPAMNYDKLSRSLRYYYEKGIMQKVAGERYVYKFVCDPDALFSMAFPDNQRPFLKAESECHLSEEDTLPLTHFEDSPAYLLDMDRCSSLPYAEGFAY
Chain of SPIB (Q01892 whole entry): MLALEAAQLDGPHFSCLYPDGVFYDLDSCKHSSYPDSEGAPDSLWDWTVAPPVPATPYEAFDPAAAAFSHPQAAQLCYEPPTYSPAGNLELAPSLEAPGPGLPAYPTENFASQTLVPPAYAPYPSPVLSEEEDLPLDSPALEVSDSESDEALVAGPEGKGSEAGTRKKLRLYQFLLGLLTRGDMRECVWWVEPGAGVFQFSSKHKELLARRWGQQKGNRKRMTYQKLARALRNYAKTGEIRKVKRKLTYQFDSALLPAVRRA
Chain of ELF1 (P32519 whole entry): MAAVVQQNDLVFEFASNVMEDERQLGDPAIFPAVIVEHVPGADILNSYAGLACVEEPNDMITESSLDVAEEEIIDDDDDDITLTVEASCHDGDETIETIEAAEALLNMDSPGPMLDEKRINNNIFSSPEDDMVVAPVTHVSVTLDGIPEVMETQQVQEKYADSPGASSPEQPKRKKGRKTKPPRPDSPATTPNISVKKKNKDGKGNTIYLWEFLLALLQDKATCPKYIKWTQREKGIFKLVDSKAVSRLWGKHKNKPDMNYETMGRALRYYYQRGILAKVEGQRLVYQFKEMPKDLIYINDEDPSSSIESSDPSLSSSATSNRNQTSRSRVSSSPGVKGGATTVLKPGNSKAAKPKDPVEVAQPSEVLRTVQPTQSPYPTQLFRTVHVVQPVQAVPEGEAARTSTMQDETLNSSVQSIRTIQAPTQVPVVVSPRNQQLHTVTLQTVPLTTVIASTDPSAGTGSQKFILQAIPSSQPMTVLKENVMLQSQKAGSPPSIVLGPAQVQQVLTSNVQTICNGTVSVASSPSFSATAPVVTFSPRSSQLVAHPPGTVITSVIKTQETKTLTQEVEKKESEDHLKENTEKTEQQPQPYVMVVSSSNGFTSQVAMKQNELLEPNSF
Chain of ELF4 (Q99607 whole entry): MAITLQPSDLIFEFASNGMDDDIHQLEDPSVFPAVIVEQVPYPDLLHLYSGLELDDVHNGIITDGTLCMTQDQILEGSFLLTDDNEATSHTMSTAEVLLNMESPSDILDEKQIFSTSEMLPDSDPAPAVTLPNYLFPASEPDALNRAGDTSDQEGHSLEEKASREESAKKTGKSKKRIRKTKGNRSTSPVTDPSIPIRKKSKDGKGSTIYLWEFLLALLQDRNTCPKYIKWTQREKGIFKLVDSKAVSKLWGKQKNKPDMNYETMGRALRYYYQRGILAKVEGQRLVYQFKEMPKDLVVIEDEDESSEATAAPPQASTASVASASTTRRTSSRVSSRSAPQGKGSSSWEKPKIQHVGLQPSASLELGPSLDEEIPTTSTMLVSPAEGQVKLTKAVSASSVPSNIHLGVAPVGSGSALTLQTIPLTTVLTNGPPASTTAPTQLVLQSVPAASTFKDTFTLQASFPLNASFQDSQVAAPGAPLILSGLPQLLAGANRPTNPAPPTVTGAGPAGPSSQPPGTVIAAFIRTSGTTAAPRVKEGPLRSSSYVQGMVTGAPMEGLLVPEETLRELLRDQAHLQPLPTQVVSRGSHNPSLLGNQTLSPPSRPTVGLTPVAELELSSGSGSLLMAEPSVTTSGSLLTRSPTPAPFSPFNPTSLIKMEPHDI

In the case of CACTAC, the binding signal was 1.38 fold enrichment (6-mer frequency, TF over GST control) in the test with FLI1; 1.37 fold enrichment (6-mer frequency, TF over GST control) with ELK1; 1.36 fold enrichment (6-mer frequency, TF over GST control) with GABPA; 1.31 fold enrichment (6-mer frequency, TF over GST control) with ERG; 1.33 fold enrichment (6-mer frequency, TF over GST control) with ELF1; 1.28 fold enrichment (6-mer frequency, TF over GST control) with EHF. Further, the binding signal is 1.17 fold enrichment (6-mer frequency, TF over GST control) with SPI1; 1.36 fold enrichment (6-mer frequency, TF over GST control) with SPIB; 1.27 fold enrichment (6-mer frequency, TF over GST control) in the test with ELK3; 1.35 fold enrichment (6-mer frequency, TF over GST control) in the test with FEV; 1.3 fold enrichment (6-mer frequency, TF over GST control) in the test with ETV5; 1.14 fold enrichment (6-mer frequency, TF over GST control) in the test with SPIC. In addition, the binding signal is 1.27 fold enrichment (6-mer frequency, TF over GST control) with ELF4; 1.37 fold enrichment (6-mer frequency, TF over GST control) in the test with ELK4; 1.34 fold enrichment (6-mer frequency, TF over GST control) with ETV2; 1.3 fold enrichment (6-mer frequency, TF over GST control) with ELF3; 1.21 fold enrichment (6-mer frequency, TF over GST control) with ETV1.

Turning to CGCTAC, the binding signal with FLI1 was 1.24 fold enrichment (6-mer frequency, TF over GST control); in the test with ELK1, 1.23 fold enrichment (6-mer frequency, TF over GST control); with GABPA, 1.25 fold enrichment (6-mer frequency, TF over GST control); in the test with ERG, 1.24 fold enrichment (6-mer frequency, TF over GST control); with ELF1, 1.2 fold enrichment (6-mer frequency, TF over GST control); with EHF, 1.13 fold enrichment (6-mer frequency, TF over GST control). The binding signal with SPI1 is 1.16 fold enrichment (6-mer frequency, TF over GST control); in the test with SPIB, 1.13 fold enrichment (6-mer frequency, TF over GST control); with ELK3 it was 1.28 fold enrichment (6-mer frequency, TF over GST control); in the test with FEV it was 1.18 fold enrichment (6-mer frequency, TF over GST control); with ETV5, 1.15 fold enrichment (6-mer frequency, TF over GST control); in the test with SPIC, 1.18 fold enrichment (6-mer frequency, TF over GST control). Also, the binding signal in the test with ELF4 is 1.24 fold enrichment (6-mer frequency, TF over GST control); with ELK4 it was 1.2 fold enrichment (6-mer frequency, TF over GST control); with ETV2 it was 1.25 fold enrichment (6-mer frequency, TF over GST control); with ELF3 it was 1.24 fold enrichment (6-mer frequency, TF over GST control); with ETV1, 1.27 fold enrichment (6-mer frequency, TF over GST control).
